Here are results for seven compounds from PubChem BioAssay.

The structures appear in SMILES notation. “And” between values parts separate entries of the source, which are not always exact repeats. Identical values can stand only once. The source made the active and inactive calls.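 The calls were made as follows, unless noted: active = normalized viability below 100% at a tested concentration; inactive = the rest.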

The subject of test [1] is Aerobactin synthetase IucA (Klebsiella pneumoniae). The experiment in a line: inhibition of K. pneumoniae IucA enzyme – biochemical, Tocris library, absorbance (AID 1345561; call rule not given here;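 also: 100% = enzyme without compound and 0% = no enzyme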). To be noted: purified IucA enzyme assay, absorbance (OD) read-out; stronger effect = lower value;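 tested at 8 µM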.
Test [2] is described as follows: viability loss with induced miR-34 in A549 – imaging, A549 dox-inducible miR-34, nuclei and caspase counts, primary screen (AID 1347080;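 active = compounds whose cell count with miR-34 switched on is under 0.7 times the count with it off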). To be noted: A549 miR-34 inducible, Hoechst nuclei count, 48 h.
Test [3] can be described thus: blockers of cellular phospholipid synthesis – cell-based, LOPAC library, screen 4, primary screen (AID 1347384; call rule not given here). To be noted: animal cells, phospholipid biosynthesis inhibition screen; at 10 µM.
The nature of test [4]: galactose survival enhancers in mitochondrial complex I cybrids – cell-based, galactose medium, ATP luminescence, primary screen (AID 1645843;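 active = z-score of at least 1.8 in each of two replicates, scored against plate mean and spread of sample wells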;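 also: positive z means more ATP and so rescue of galactose-driven cybrid death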). To be noted: complex I mutant cybrid cells, 72 h, stronger effect = higher value.
A short description of test [5]: compounds altering circadian rhythm period length – cell-based, LOPAC library, luminescence reporter (AID 2774; call rule not given here;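 also: values are relative to mean of DMSO wells on each plate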). To be noted: circadian reporter cells, at 7 µM, actives lie on both sides.
Test [6] concerns Hepatitis C virus NS3 helicase. Put plainly: blockers of NS3h binding to ssDNA – biochemical, fluorescence polarization, LOPAC1280 library, primary screen (AID 687035; in the data active = inhibition above about 37%). To be noted: Purified HCV NS3 helicase, Cy5-dT15 ssDNA binding fluorescence polarization; stronger effect = higher value; concentration not given here.
The nature of test [7]: compounds altering Cy5-DNA-NS3h complex signal – biochemical, LOPAC1280, artefact control for HCV NS3 helicase inhibitor project (AID 687037; call rule not given here). To be noted: Cy5-DNA-NS3h complex fluorescence interference counterscreen. A general note: The purpose of a counterscreen is to sort out artefacts and off-target activity.
The nature of test [8]: chitosan synthesis blockers in C. neoformans – flow cytometry, Cibacron Brilliant Red staining (AID 1347148; call rule not given here;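 also: compound exposure lasted three days at 37 degrees C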). To be noted: Cryptococcus neoformans chitosan, stronger effect = lower value; at 10 µM unless noted.
Test [9] can be described thus: compounds altering HSF1 focus formation in cells – imaging, Selleck Cancer Library (AID 1347162; in the data active = plate-normalised HSF1 focus index below about 0.46). To be noted: human cells, HSF1 nuclear foci imaging, at 10 µM; SSMD: measured here: HSF1 foci SSMD mean; cell count: measured here: cell number; plate-normalised HSF1 focus index: stronger effect = lower value.
Test [10] is described as follows: MELAS cybrid and Rieske KO viability enhancers – cell-based, MELAS cybrids, Rieske KO mouse fibroblasts, CellTiter-Glo, primary screen (AID 1508586;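 active = mean z-score across replicates of 1.96 or higher in either the MELAS or the Rieske mutant cell line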;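 also: z relative to plate mean and SD of compound and empty wells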). To be noted: low glucose. Background: ATP-based viability assays read luminescence as a measure of living cells.
The nature of test [11]: drug combination growth inhibition, ovarian cancer – cell-based, oncology-focused library, rucaparib conditional, profiling panel (AID 1508598). To be noted: patient-derived ovarian cancer cells, CellTiter-Glo viability, 144 h, stronger effect = lower value.
[12] abbreviates: stronger effect = lower value, cell number ratio, induced over uninduced.
[13] abbreviates: measured here: relative caspase fold change +Dox/-Dox.
[14] abbreviates: measured here: total cells with miR-34 induction, stronger effect = lower value.
[15] abbreviates: measured here: total cells without miR-34 induction.

For the compound `Fc1cccc(/C=N/N=C/c2cccc(F)c2)c1`, the remaining activity (usually the signal under treatment as a percentage of the control signal) in test [1] was 113% (inactive). The fold change in test [2] (setting [12]) was 1.08 (inactive) and 0.921 (inactive); in test [2] (setting [13]) it was 1.02 and 0.755. Besides, the cell count in [2] (setting [14]) is 11300 and 8600; in test [2] (setting [15]), 10400 and 9330. The compound was classed as inactive in test [3]. The z-score in test [4] was 0.64 (inactive) and 0.415 (inactive).

With `C=CCN1CCc2cc(O)c(O)cc2C(c2ccccc2)C1` (stereo not drawn), the period change in test [5] is 0.045 h (inactive). Moreover, the inhibition – broadly, the relative decrease from the control value, in per cent – in [6] is -4% (inactive). For the same compound, in [7], the fluorescence ratio (interference) was 0.9 (inactive). Moreover, the remaining activity in test [1] is 113% (inactive). Also, the fold change in test [2] (setting [12]) is 0.956 (inactive) and 0.974 (inactive); in [2] (setting [13]) it was 1.26 and 0.531. The cell count in test [2] (setting [14]) was 10300 and 8820; in [2] (setting [15]), 10700 and 9060. Also, the compound was classed as inactive in [3]. For the same compound, in [4], the z-score was -1.29 (inactive) and -0.785 (inactive).

Take `CC(N)=NCc1cccc(CN)c1`: the period change in test [5] was -0.015 h (inactive). Besides, in [1], the remaining activity was 107% (inactive). Besides, the fold change in test [2] (setting [12]) is 1.05 (inactive) and 0.837 (inactive); in [2] (setting [13]) it was 1.01 and 0.692. Moreover, the cell count was 6210 and 7850 in [2] (setting [14]); 5900 and 9380 in test [2] (setting [15]). In addition, the fold fluorescence in test [8] is 3.53 [at 282.1 µM] (inactive). Further, in test [4], the z-score is 0 (inactive).

Consider `O=C1CCc2c(ccc3ccccc23)O1`, for which the remaining activity in test [1] was 100% (inactive). The fold change was 0.939 (inactive) and 0.91 (inactive) in test [2] (setting [12]); 0.854 and 0.797 in test [2] (setting [13]). Also, the cell count in test [2] (setting [14]) was 5380 and 8760; in [2] (setting [15]) it was 5730 and 9620. Further, in [8], the fold fluorescence was 3.79 [at 252.2 µM] (inactive). Besides, in test [4], the z-score is -0.32 (inactive).

Regarding `S=C(S)OC1CC2CC1C1CCCC21` (stereo not drawn), in test [5], the period change was -0.18 h (inactive). For the same compound, the inhibition in [6] is -2% (inactive). The fluorescence ratio (interference) in test [7] is 1 (inactive). Further, the remaining activity in test [1] is 120% (inactive). The fold change in test [2] (setting [12]) is 0.999 (inactive) and 0.847 (inactive) and 0.975 (inactive); in test [2] (setting [13]), 0.874 and 0.927 and 0.9. The cell count was 10600 and 4560 and 8830 in test [2] (setting [14]); 10600 and 5380 and 9060 in [2] (setting [15]). For the same compound, the fold fluorescence in [8] is 5.66 [at 187.6 µM] (inactive). The compound was classed as inactive in test [3]. For the same compound, the z-score in test [4] was -0.025 (inactive) and -0.095 (inactive).

Turning to `COc1cc(/C=C(\C#N)C(N)=O)cc(CSc2nc3ccccc3s2)c1O`, in [1], the remaining activity is 115% (inactive). For the same compound, the fold change in [2] (setting [12]) is 0.859 (inactive) and 0.896 (inactive); in test [2] (setting [13]) it was 1.08 and 1.29. Also, the cell count is 4790 and 8180 in test [2] (setting [14]); 5570 and 9130 in test [2] (setting [15]). In addition, in test [8], the fold fluorescence is 9.44 [at 125.8 µM] (inactive). In test [4], the z-score is 5.03 (active).

Turning to `CC(NC(=O)c1ccccc1N=Cc1c(O)ccc2ccccc12)c1ccccc1` (stereo not drawn), in [1], the remaining activity was 102% (inactive). Moreover, the fold change in test [2] (setting [12]) was 0.954 (inactive) and 0.917 (inactive); in test [2] (setting [13]), 0.477 and 1.5. In addition, the cell count in test [2] (setting [14]) was 7190 and 7160; in [2] (setting [15]), 7540 and 7810; in [9], 7320. In addition, the SSMD in test [9] came out at 1.72. In addition, in [9], the plate-normalised HSF1 focus index was 1.11 (inactive). Also, the z-score in test [10] (MELAS cybrid survival, CellTiter-Glo 48 h, stronger effect = higher value) is -0.168 (inactive); in test [10] (Rieske KO mouse fibroblast survival, CellTiter-Glo 72 h) it was -0.189; in test [4], 0.205 (inactive). In addition, the viability (usually a read-out of living cells in per cent, often relative to untreated cells) is 111% (inactive) in [11] (at 0.000305 µM, OCI-C5x cells, with rucaparib 10 µM, 100% = cells with rucaparib alone); 99.9% (active) in test [11] (at 0.000305 µM, OCI-C5x cells, without rucaparib); 102% (inactive) in [11] (at 0.000305 µM, OCI-P5x cells, with rucaparib 20 µM, 100% = cells with rucaparib alone); 90.3% (active) in test [11] (at 0.000305 µM, OCI-P5x cells, without rucaparib); 122% (inactive) in test [11] (at 0.00122 µM, OCI-C5x cells, with rucaparib 10 µM, 100% = cells with rucaparib alone); 121% (inactive) in [11] (at 0.00122 µM, OCI-C5x cells, without rucaparib). The viability in test [11] (at 0.00122 µM, OCI-P5x cells, with rucaparib 20 µM, 100% = cells with rucaparib alone) was 103% (inactive); in [11] (at 0.00122 µM, OCI-P5x cells, without rucaparib), 95.7% (active); in [11] (at 0.00488 µM, OCI-C5x cells, with rucaparib 10 µM, 100% = cells with rucaparib alone) it was 119% (inactive); in [11] (at 0.00488 µM, OCI-C5x cells, without rucaparib) it was 126% (inactive); in test [11] (at 0.00488 µM, OCI-P5x cells, with rucaparib 20 µM, 100% = cells with rucaparib alone), 106% (inactive); in test [11] (at 0.00488 µM, OCI-P5x cells, without rucaparib), 96.5% (active). In addition, the viability in [11] (at 0.0195 µM, OCI-C5x cells, with rucaparib 10 µM, 100% = cells with rucaparib alone) is 121% (inactive); in [11] (at 0.0195 µM, OCI-C5x cells, without rucaparib), 119% (inactive); in [11] (at 0.0195 µM, OCI-P5x cells, with rucaparib 20 µM, 100% = cells with rucaparib alone) it was 114% (inactive); in [11] (at 0.0195 µM, OCI-P5x cells, without rucaparib), 100% (active); in test [11] (at 0.0781 µM, OCI-C5x cells, with rucaparib 10 µM, 100% = cells with rucaparib alone), 112% (inactive); in test [11] (at 0.0781 µM, OCI-C5x cells, without rucaparib), 119% (inactive). The viability in test [11] (at 0.0781 µM, OCI-P5x cells, with rucaparib 20 µM, 100% = cells with rucaparib alone) was 108% (inactive); in test [11] (at 0.0781 µM, OCI-P5x cells, without rucaparib), 102% (inactive); in test [11] (at 0.313 µM, OCI-C5x cells, with rucaparib 10 µM, 100% = cells with rucaparib alone) it was 116% (inactive); in test [11] (at 0.313 µM, OCI-C5x cells, without rucaparib), 118% (inactive); in test [11] (at 0.313 µM, OCI-P5x cells, with rucaparib 20 µM, 100% = cells with rucaparib alone) it was 108% (inactive); in [11] (at 0.313 µM, OCI-P5x cells, without rucaparib), 104% (inactive). The viability in test [11] (at 1.25 µM, OCI-C5x cells, with rucaparib 10 µM, 100% = cells with rucaparib alone) was 116% (inactive); in test [11] (at 1.25 µM, OCI-C5x cells, without rucaparib) it was 126% (inactive); in test [11] (at 1.25 µM, OCI-P5x cells, with rucaparib 20 µM, 100% = cells with rucaparib alone), 115% (inactive); in test [11] (at 1.25 µM, OCI-P5x cells, without rucaparib) it was 109% (inactive); in test [11] (at 5 µM, OCI-C5x cells, with rucaparib 10 µM, 100% = cells with rucaparib alone), 105% (inactive); in [11] (at 5 µM, OCI-C5x cells, without rucaparib) it was 143% (inactive). Also, the viability in [11] (at 5 µM, OCI-P5x cells, with rucaparib 20 µM, 100% = cells with rucaparib alone) was 112% (inactive); in test [11] (at 5 µM, OCI-P5x cells, without rucaparib), 108% (inactive).
